Compounds with a hit are over-represented: about 2% of the library has one in this group of screens.
sPLA2-III inh = Inhibits HGIII-sPLA2 liposome hydrolysis, primary screen. QFRET BODIPY PC-A2 liposome hydrolysis, fluorescence. inhibition, % at 12.2 µM. hit rate 0.56% among 370,000;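 active = inhibition above mean plus 3 SD of compounds lying within the high and low control bounds, cut at about 19% in these data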
NALP1 yeast inh = NALP1 inhibition. S. cerevisiae NALP1/ASC/caspase-1 growth, X-gal OD620, 72 h. AID 2071. inhibition, % at 10 µM. hit rate 0.61% among 280,000; in the data active = inhibition mostly above about 24%, no sharp cut-off; inactive = mostly below about 32%
A3G deaminase = inhibitors of human APOBEC3G DNA deaminase; recombinant A3G, ssDNA deamination FAM/TAMRA fluorescence; inhibition, % at 20 µM; hit rate 0.28% among 330,000;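 active = inhibition of at least 40% at 20 µM, with no more than 30% in the related APOBEC3A deaminase screen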
Target sequence (Q9HC16 whole entry, looked up): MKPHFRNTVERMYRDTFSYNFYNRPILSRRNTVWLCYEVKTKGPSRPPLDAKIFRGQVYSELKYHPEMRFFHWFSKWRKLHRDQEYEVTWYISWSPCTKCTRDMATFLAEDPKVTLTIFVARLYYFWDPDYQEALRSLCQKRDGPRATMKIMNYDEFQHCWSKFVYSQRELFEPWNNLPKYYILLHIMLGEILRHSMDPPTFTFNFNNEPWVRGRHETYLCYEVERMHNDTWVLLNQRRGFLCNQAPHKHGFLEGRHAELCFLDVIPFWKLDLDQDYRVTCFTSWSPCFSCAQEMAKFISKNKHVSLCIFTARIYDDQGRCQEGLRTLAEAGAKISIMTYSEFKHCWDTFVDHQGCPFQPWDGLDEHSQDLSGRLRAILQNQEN
A3A deaminase = blocks human APOBEC3A ssDNA deamination | inhibition, % at 20 µM | AID 493011 | recombinant A3A, FAM/TAMRA ssDNA deamination fluorescence | hit rate 0.41% among 330,000;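 active = at least 40% inhibition at 20 µM here, with at most 30% in a related deaminase screen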
Target sequence (P31941 whole entry, looked up): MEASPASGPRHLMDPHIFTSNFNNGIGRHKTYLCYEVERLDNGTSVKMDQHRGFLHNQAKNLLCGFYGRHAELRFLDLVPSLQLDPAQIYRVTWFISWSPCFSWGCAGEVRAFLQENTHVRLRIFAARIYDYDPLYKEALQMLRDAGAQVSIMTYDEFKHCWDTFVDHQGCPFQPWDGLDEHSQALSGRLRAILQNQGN
Fh CTSL1 inh = counter-screen for PFM18AAP inhibitors: inhibitors of F. hepatica cathepsin L1; recombinant F. hepatica cathepsin L1, Z-Leu-Arg-MCA fluorescence; inhibition, % at 5.96 µM; hit rate 0.49% among 300,000; AID 1906;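 active = inhibition above the mean of all tested compounds plus 3 SD, set per screening campaign, cut at about 17% in these data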
Each line names hits and unclear results; the compound was inactive in the other large screens; ! = not active in a repeat.

NCCCS(=O)(=O)O	Fh CTSL1 inh 19.3!
CC(C)C[C@H]1CN=C(Nc2ccccc2)N1CC1CCCCCC1	Fh CTSL1 inh 20 (no result: NALP1 yeast inh)
O=C(COc1ccc(F)c(Cl)c1)N1CCN(c2ccccn2)CC1	none
O=c1[nH]c(Nc2ccc(F)cc2)cc2ccccc12	Fh CTSL1 inh 58.4
COc1ccc(CN2C(=O)CCCC2(C)c2nnnn2-c2c(C)cccc2C)cc1OC (stereo not given)	none (no result: NALP1 yeast inh, A3G deaminase, A3A deaminase, Fh CTSL1 inh)
Cc1cccc(N2C(=O)CC(Sc3ccccc3C(=O)O)C2=O)c1 (stereo not given)	NALP1 yeast inh 78.2
COc1ccc(/C(C)=N/NC(=O)c2nnn(-c3nonc3N)c2CN(C)c2ccccc2)cc1	none
C=CCn1c(CNC(=O)c2cccs2)nnc1SCC(=O)c1ccc(Br)cc1	none
CC1Cc2ccccc2N1C(=O)c1cnc2n(c1=O)CCS2 (stereo not given)	Fh CTSL1 inh 66
Cc1cc(OC(C)CCN2CCC(C(O)(c3ccccc3)c3ccccc3)CC2)ccc1Br (stereo not given)	none (no result: NALP1 yeast inh, A3G deaminase, A3A deaminase, Fh CTSL1 inh)
C=CCN(Cc1ccc(OC)cc1OC)C(C#Cc1ccccc1)c1ccccc1 (stereo not given)	none (no result: NALP1 yeast inh, A3G deaminase, A3A deaminase, Fh CTSL1 inh)
COC(=O)[C@]12C[C@H](CC(=O)NCCc3ccccc3OC)C(=O)N(CCc3ccc(OC)c(OC)c3)C1=C[C@H](C1CCCC1)O[C@@H]2C	none (no result: NALP1 yeast inh, A3G deaminase, A3A deaminase, Fh CTSL1 inh)
CCCCS(=O)(=O)N1CCCC(C(=O)Nc2ccc3c(c2)CCC3)C1 (stereo not given)	NALP1 yeast inh 27
Cc1ccc(NC(=O)C2CCCN2S(=O)(=O)c2cccnc2)cc1C (stereo not given)	none (no result: NALP1 yeast inh, A3G deaminase, A3A deaminase, Fh CTSL1 inh)
COC(=O)c1ccc(-c2ccco2)n1Cc1nc(-c2ccc(OC)c(OC)c2)oc1C	Fh CTSL1 inh 19.4
CCc1cc[n+](C2=C([O-])c3ccccc3C(=O)/C2=N\S(=O)(=O)c2cccs2)cc1	Fh CTSL1 inh 20
COc1ccc(-c2nnn(CC(=O)NC3CCCc4ccccc43)n2)cc1OC (stereo not given)	NALP1 yeast inh 42
O=C(CC1C(=O)NCCN1Cc1ccc(F)cc1)NC1CCCCCCC1 (stereo not given)	Fh CTSL1 inh 19.4
COC(=O)C1(C(C[N+](=O)[O-])c2ccc(C)cc2)C(=O)NCC1c1ccco1 (stereo not given)	NALP1 yeast inh 45.7
O=C(CSc1nc2ccccc2c(=O)n1-c1ccc(F)cc1)Nc1ccc(N2CCOCC2)cc1	none
CC1=CC(C)(C)NC(=S)N1C(C)c1ccccc1 (stereo not given)	none
C#CC[N+](C)(C)CCCCCCCC	none (no result: NALP1 yeast inh)
CC1=NNC(=O)/C1=C\c1cn(-c2ccccc2)nc1-c1ccc(F)cc1	none (no result: sPLA2-III inh, A3G deaminase, A3A deaminase, Fh CTSL1 inh)
COC(=O)[C@]12C[C@H](CC(=O)N3CCOCC3)C(=O)N(Cc3ccc4c(c3)OCO4)C1=C[C@H](C(C)C)O[C@@H]2C1CC1	none (no result: NALP1 yeast inh, A3G deaminase, A3A deaminase, Fh CTSL1 inh)
CCC(C)[C@@H](C(=O)OC)N(Cc1cn(Cc2ccccc2)nn1)S(=O)(=O)c1ccccc1Br (stereo not given in full)	none (no result: NALP1 yeast inh, A3G deaminase, A3A deaminase, Fh CTSL1 inh)
Cc1cc(N/N=C/c2ccc(F)cc2)nc(NCc2ccccc2)n1	none
N=c1c2c(ncn1Cc1ccco1)Oc1ccc3ccccc3c1C2c1ccccc1 (stereo not given)	NALP1 yeast inh 57
CCOc1ccc(CSC2=NCCN2)cc1[N+](=O)[O-]	none
CCOC(=O)C(C(=O)OCC)C(C(=O)OCC)N1CCOCC1 (stereo not given)	NALP1 yeast inh 101
O=C(O)c1cccc(CSc2n[nH]c(-c3ccc(Cl)cc3Cl)n2)c1	NALP1 yeast inh 53
N#CCOc1nc(N2CCOCC2)nc(N2CCOCC2)n1	none
Clc1ccc(-c2nnc3n2N=C(c2ccc(-c4ccccc4)cc2)CS3)cc1	none (no result: NALP1 yeast inh, A3G deaminase, A3A deaminase, Fh CTSL1 inh)
CC(C)COC(=O)c1ccc2c(c1O)C(=O)c1ccccc1C2=O	Fh CTSL1 inh 24.4
CC1CCCC(NC(=O)NC(=O)CCl)C1C (stereo not given)	Fh CTSL1 inh 24.4
C=CCN1C(=O)[C@@H](CC(=O)NCc2cccc(C(F)(F)F)c2)[C@]2(C(=O)OC)CCCCC=C12	none (no result: NALP1 yeast inh, A3G deaminase, A3A deaminase, Fh CTSL1 inh)
CCN1/C(=C/c2ccc3cc(C)cc(C)c3[n+]2CC)Sc2cc(C)ccc21	none (no result: A3G deaminase, A3A deaminase, Fh CTSL1 inh)
Cc1[nH]c2ccccc2c1NC(=O)CN1CCN(C(=O)c2ccco2)CC1	NALP1 yeast inh 41.8
O=c1[nH]c(Nc2ccccc2Cl)cc2ccccc12	none (no result: NALP1 yeast inh)
COc1ccc(-n2c(SCC(=O)Nc3ccc(NC(C)=O)cc3)nc3ccccc3c2=O)cc1	none
Cc1nc2ccc(C(C(F)(F)F)(C(F)(F)F)C(F)(F)F)cc2[nH]1	NALP1 yeast inh 40.0
CN(CC(=O)NCc1ccccc1)S(=O)(=O)c1cnc[nH]1	NALP1 yeast inh 45
O=[N+]([O-])c1ccc2nc(CCCc3nc4ccc([N+](=O)[O-])cc4[nH]3)[nH]c2c1	NALP1 yeast inh 32
COc1ccc(NC(=O)CCl)cn1	Fh CTSL1 inh 17 (no result: sPLA2-III inh, NALP1 yeast inh)
Cc1ccc(CCNC(=O)CN(C)S(=O)(=O)c2cnc[nH]2)cc1	none
Cc1ccc(N2C(=O)C(Cl)=C(N3CCCCCC3)C2=O)cc1	none
CC(C)C[C@H](NC(=O)N1CC(=O)Nc2ccccc21)C(=O)N[C@@H](Cc1c[nH]c2ccccc12)C(=O)O	Fh CTSL1 inh 22
Cc1cc(C)cc(C(=O)OCCN(C)C2CN(Cc3cn(Cc4ccc([N+](=O)[O-])cc4)nn3)S(=O)(=O)C2)c1 (stereo not given)	none (no result: NALP1 yeast inh, A3G deaminase, A3A deaminase, Fh CTSL1 inh)
c1ccc(CCSc2nnc(-c3cccnc3)n2Cc2ccccc2)cc1	none (no result: NALP1 yeast inh, A3G deaminase, A3A deaminase, Fh CTSL1 inh)
CCOCCCNCc1ccc(OCc2ccccc2Cl)cc1	NALP1 yeast inh 52
O=C(NCCN1CCCC1=O)C1CCC(=O)N(CCc2ccc(Cl)cc2)C1 (stereo not given)	NALP1 yeast inh 32
CCOc1ccc(N/C=C/C(=O)c2ccccc2)c([N+](=O)[O-])c1	NALP1 yeast inh 51
COc1ccc(C(c2c(O)ccc3ccccc23)N2CCOCC2)c(OC)c1 (stereo not given)	sPLA2-III inh 19.7
C=CCNc1nc(Nc2ccc([N+](=O)[O-])cc2)nc(OCC)n1	none
CCCn1c(=N)n(CC(=O)c2ccc([N+](=O)[O-])cc2)c2ccccc21	Fh CTSL1 inh 18.4
CN(C)/C=N/NC(=O)c1ccccc1	none
Clc1ccc(/C=N/N2CCCCC2)cc1	none
O=C(Oc1cc(-c2ccccc2)no1)c1cccc(C(F)(F)F)c1	NALP1 yeast inh 43.1
Cc1nc2cccc(C(=O)NC3CCCCC3)c2o1	NALP1 yeast inh 32
COc1cccc(NC(=S)N/N=C2\CC3CCC2(C)C3(C)C)c1 (stereo not given)	none
Cc1[nH]c2ccccc2c1SCC(=O)NC1CCCCC1	Fh CTSL1 inh 23.3
COc1cccc(CN[C@@H]2CC[C@@]34CCCN3C(=O)CCC[C@H]4C2)c1	none (no result: NALP1 yeast inh, A3G deaminase, A3A deaminase, Fh CTSL1 inh)
CC[C@H](CCCCCCCn1ccc2ccccc21)CCC(=O)N(c1ccccc1)c1ccccc1	none (no result: NALP1 yeast inh, A3G deaminase, A3A deaminase, Fh CTSL1 inh)
O=C1COc2ccc(C(=O)COC(=O)CNC(=O)C3CCCCC3)cc2N1	Fh CTSL1 inh 31
